Drawing on PubChem BioAssay (NCI), this text covers growth for 40 molecules.

SMILES strings stand for the structures. This is part of a sample that, as a whole, favours compounds with a hit. Of some 83,000 tested, about 20% had one in any assay.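 Method: cells in 96-well plates; compound added at one concentration; 48 h incubation; percent growth measured; values under 10 scored active.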 A number with no mark means an inactive call. The source made the active and inactive calls.

This assay relates to HL-60(TB) leukemia. Briefly: NCI-60 one-dose screen, 48 h (100 = growth as untreated, 0 = no growth, -100 = all killed). The note with it: 10 µM unless noted.
Take `O=C(COc1ccc(NC(=O)Nc2ccc(Cl)cc2)cc1)N/N=C/c1ccccc1`: the growth was 45.8%.
Turning to `CN1C(=O)N(C)C2SC(N/N=C/c3ccccc3F)=NC21` (stereo not given), the growth was 1.5% (active).
Consider `C#CCOc1cc(N(CC)CC)ccc1C(C(=O)NC(C)(C)C)N(C(=O)C1CCc2cc(F)ccc2O1)c1ccc(F)c(Cl)c1` (stereo not given), for which the growth was 27.2%.
In the case of `N#Cc1c(-c2cccc(O)c2O)cc(-c2ccc3ccccc3c2)[nH]c1=O`, the growth is 56.6%.
The result for `Nc1nn2c(-c3cc4cc(Br)ccc4oc3=O)ccnc2c1N=Nc1ccc(Br)cc1` reads 98.5%.
Consider `O=c1oc2ccc(-c3ccc(F)cc3F)cc2c(=O)n1-c1ccc(F)cc1`, for which the growth is -40.6% (active).
To `Clc1ccc(Nc2nnc(-c3c[nH]c4ccccc34)o2)cc1` belongs 43.4%.
With `CC1=C(C(=O)Nc2ccccc2)C(c2cccc3ccccc23)n2c(nc3ccccc32)N1` (stereo not given), the growth is 95%.
On to `COc1cccc2nc(Nc3cccc(NC(=O)c4ccc(CN5CCN(C)CC5)c(C(F)(F)F)c4)c3)ccc12`, for which the growth was -53.1% (active).
With `CC(=O)Oc1ccccc1C(=O)[Se]C(=NC1CCCCC1)NC1CCCCC1`, the growth was -17.5% (active).
The result for `Cc1noc2c(Cc3ccccc3)nn(CC(=O)N/N=C/c3ccc(Br)cc3)c(=O)c12` reads 100%; that for `COc1ccc(CN2[C@H](C(=O)NCCCCCCC(=O)NO)Cc3c([nH]c4ccccc34)[C@H]2C2CC2)cc1`, 3.44% (active).
For `[2H]C([2H])([2H])Oc1ccc2ncc(C#Cc3cncc(C(=O)Nc4ccc(CN5CCN(C)CC5)c(C(F)(F)F)c4)c3)n2n1`, the growth is -60.4% (active).
Consider `COc1cnc2c(c1)C(=O)c1c-2n(CCCNC(C)C)c(=O)c2cc(OC)c(OC)cc12`, for which the growth is 62.8%.
In the case of `COc1cc2cc(C(=O)N3C[C@@H](CCl)c4c3cc(OC(=O)N(C)CCSSCCN3CCOCC3)c3ccccc43)[nH]c2c(OC)c1OC`, the growth is -39.6% (active).
To `COc1ccc2[nH]cc(/C=N/Nc3cccc(Cl)n3)c2c1` belongs 23.7%; to `COC(=O)CNC(=O)COc1c(OC)c(OC)cc2oc(-c3cccc(C(=O)Nc4ccc(Cl)cc4)c3)cc(=O)c12`, 101%; to `O=C(NO)c1ccc(Cn2ccc3c(NCc4ccccc4)ncnc32)cc1`, -16% (active).
To `CC1(c2cc3cc(Cl)ccc3oc2=O)NC(=O)c2c(/C=C/C(=O)OC3CC4CCC3(C)C4(C)C)cccc2N1` (stereo not given) belongs 29%; to `N#Cc1c(-c2ccc(F)cc2)nc(SCc2ccc(F)cc2)nc1N1CCOCC1`, 85%; to `CC(C)(C)OC(=O)/C=C/c1cccc2c1C(=O)NC(C)(c1cc3cc(Cl)ccc3oc1=O)N2` (stereo not given), -6.16% (active).
As for `NS(=O)(=O)c1ccc(CCNC(=O)CSc2ccc(-c3ccc(Br)cc3)nn2)cc1`, the growth was 55.4%.
As for `COc1c(F)ccc(C(=O)Nc2ccc3nc(NC(=O)C4CCCN(S(=O)(=O)c5ccc(Br)c(F)c5)C4)sc3c2)c1F` (stereo not given), the growth was 88.8%.
To `Cc1cccc(-c2nc(Nc3cccc(S(N)(=O)=O)c3)c3ccccc3n2)c1` belongs 44.9%.
To `N#Cc1ccc(-c2nn(-c3ccc(C(=O)O)cc3)cc2CNc2cc(Cl)cc(Cl)c2)cc1` belongs 29.5%.
Turning to `O=C1Nc2ccc(F)cc2/C1=C/c1cccc(OCc2ccccc2)c1`, the growth is -17.4% (active).
The result for `COC(=O)c1c(C(=O)OC)c2c3ccccc3c3ccccc3n2c1C(=O)C(F)(F)F` reads 107%; that for `CCN1C(=O)N(CC)C2NNC(Sc3c(C(=O)O)c4ccccc4n(CC(C)C)c3=O)=NC21` (stereo not given), -53.3% (active).
As for `c1ccc(CSc2nnc(-c3ccc4nc(-c5ccccc5)[nH]c4c3)o2)cc1`, the growth was 83.5%.
Turning to `COc1cc(/C=C/C(=O)c2ccc(F)cc2)ccc1Oc1nc(Nc2ccc(F)cc2)nc(N(C)C)n1`, the growth was 61.3%.
`COc1ccc(-c2cc(C(=O)OCc3ccc(Br)cc3)nn2-c2ccc(S(C)(=O)=O)cc2)cc1OC`: the growth was 83.6%.
As to `COc1ccc(/C=C/c2nc3ccccc3c(=O)n2CC(=O)Nc2ccc(OC)cc2)cc1`, the growth is 82%.
With `O=C1NC(=NC23CC4CC(CC(C4)C2)C3)N/C1=C\c1ccc2ncsc2c1`, the growth is -16.1% (active).
The result for `COC1=C[C@@]23CCC(=O)N2CCc2cc4c(cc2[C@H]3[C@H]1OC(=O)C(C)(C)O)OCO4` reads 87%; that for `COc1cc(C=O)ccc1OC(=O)c1cc(-c2ccc(C)cc2)n(-c2ccc(S(C)(=O)=O)cc2)n1`, 83.4%; that for `Cn1cc(-c2nnc(N)nc2-c2c[nH]c3ccccc23)c2cc(Br)cnc21`, 13.6%.
In the case of `Cn1cc(-c2cc3nc(-c4c[nH]c5ccc(Cl)cc45)cc(N)n3n2)c2ccccc21`, the growth is -34.2% (active).
The result for `COc1ccc(-c2ccnc(SCc3cc4cc(OC)ccc4[nH]c3=O)n2)cc1` reads -8.43% (active).
Take `NC(=S)Nc1cccc(NC(N)=S)c1`: the growth was 99.1%.
As to `O=C(c1ccccc1)c1ccc2nc(-c3ccccc3Br)[nH]c2c1`, the growth is -52.4% (active).
